Drawing on PubChem BioAssay (NCI), this text covers growth for eight compounds.

Test systems include NCI-H23 lung; NCI-H226 lung; NCI-H322M lung; HOP-62 NSCLC; NCI-H460 lung; HOP-92 NSCLC; NCI-H522 lung; A549/ATCC NSCLC; 786-0 renal; COLO 205 colon; DU-145 prostate; K-562 leukemia; MALME-3M melanoma; MDA-MB-231 breast; RXF 393 renal; SF-268 CNS; SF-295 CNS; SF-539 CNS; UACC-257 melanoma; M14 melanoma.
Common to all, as to test: NCI-60 one-dose screen, 48 h (100 = growth as untreated, 0 = no growth, -100 = all killed)
What all share (details): 10 µM unless noted

Each structure is given as a SMILES string. About 83,000 compounds went through this panel and 20% of them were active in at least one assay; those are over-represented in the sample as a whole.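 Single-concentration screen, 48 h exposure, 96-well plates. Endpoint: percent growth. Below 10 = active.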 Unmarked numbers belong to inactive results. The source made the active and inactive calls.

As to `CCCCCCCCCCCC[n+]1ccc(CCCCCCCCC)cc1`, the growth in the experiment with NCI-H23 lung is -80.8% (active); in the experiment with NCI-H226 lung, -65.2% (active); with NCI-H322M lung, 56.1%; in the experiment on HOP-62 NSCLC, -84.8% (active); with NCI-H460 lung, -63.6% (active); with HOP-92 NSCLC, -55.5% (active). Besides, the growth was -33.1% (active) with NCI-H522 lung; -44.8% (active) in the experiment on A549/ATCC NSCLC; -85.1% (active) in the experiment with 786-0 renal; -76.5% (active) in the experiment with COLO 205 colon; -83.6% (active) in the experiment with DU-145 prostate; -37.4% (active) in the experiment with K-562 leukemia. In addition, the growth is -76.4% (active) in the experiment on MALME-3M melanoma; -81.1% (active) with MDA-MB-231 breast; -78.9% (active) with RXF 393 renal; -79.2% (active) in the experiment on SF-268 CNS; -51.3% (active) in the experiment with SF-295 CNS; -80.7% (active) in the experiment on SF-539 CNS. For the same compound, the values for the growth in the experiment on UACC-257 melanoma and in the experiment on M14 melanoma were -18.4% (active) and -82.6% (active), respectively.

On to `Cc1nn(CCO)c(C)c1N=[N+]([O-])c1c(C)nn(CCO)c1C`, for which the growth in the experiment with NCI-H23 lung is 87%; in the experiment with NCI-H226 lung, -28.5% (active); in the experiment on NCI-H322M lung, 98.5%; with HOP-62 NSCLC, 88.1%; in the experiment on NCI-H460 lung it was 76.3%; in the experiment on HOP-92 NSCLC, -47.7% (active). Besides, the growth with NCI-H522 lung is -78% (active); with A549/ATCC NSCLC, 50.5%; in the experiment on 786-0 renal it was -82.3% (active); in the experiment on COLO 205 colon it was -85.6% (active); with DU-145 prostate, -9.05% (active); in the experiment with K-562 leukemia it was -31.8% (active). For the same compound, the growth with MALME-3M melanoma was -59.9% (active); in the experiment with MDA-MB-231 breast it was 98.6%; in the experiment on SF-268 CNS, 81.3%; with SF-295 CNS, 100%; with SF-539 CNS it was 89.1%; in the experiment on UACC-257 melanoma, -56.2% (active). For the same compound, the growth in the experiment on M14 melanoma was -61.6% (active).

`Cc1cc(N/N=C/c2ccccn2)nc2ccccc12`: the growth in the experiment with NCI-H23 lung was 14%; in the experiment on NCI-H226 lung, -1.94% (active); in the experiment with NCI-H322M lung, 7.17% (active); with HOP-62 NSCLC it was 0.2% (active); in the experiment on NCI-H460 lung, 3.05% (active); in the experiment with HOP-92 NSCLC it was -2.87% (active). Also, the growth with NCI-H522 lung is -25.6% (active); in the experiment on A549/ATCC NSCLC, 1.82% (active); in the experiment with 786-0 renal it was 8.98% (active); in the experiment on COLO 205 colon it was 20.5%; in the experiment with DU-145 prostate, 18.2%; in the experiment on K-562 leukemia, 9.21% (active). The growth is 8.16% (active) in the experiment with MALME-3M melanoma; 42% in the experiment on MDA-MB-231 breast; 8.96% (active) with RXF 393 renal; 5.12% (active) with SF-268 CNS; -37.8% (active) with SF-539 CNS; -22.6% (active) with UACC-257 melanoma. In addition, in the experiment with M14 melanoma, the growth was -39.7% (active).

For the compound `OC(c1cc(C23CC4CC(CC(C4)C2)C3)nc2c(Cl)cc(Cl)cc12)C1CCCCN1` (centres undefined), the growth is -53.9% (active) in the experiment with NCI-H23 lung; -69.4% (active) in the experiment with NCI-H226 lung; -19.3% (active) in the experiment with NCI-H322M lung; -88.6% (active) with HOP-62 NSCLC; -71.4% (active) in the experiment on NCI-H460 lung; -80.7% (active) in the experiment with HOP-92 NSCLC. The growth is -81% (active) in the experiment on NCI-H522 lung; -74.6% (active) in the experiment on A549/ATCC NSCLC; -55% (active) in the experiment on 786-0 renal; -87.2% (active) in the experiment on COLO 205 colon; -93.6% (active) in the experiment on DU-145 prostate; -67% (active) with K-562 leukemia. Besides, the growth in the experiment with MALME-3M melanoma was -16.3% (active); with MDA-MB-231 breast it was -62.2% (active); in the experiment on RXF 393 renal, -91.4% (active); with SF-268 CNS, -86.9% (active); in the experiment with SF-539 CNS, -76.9% (active); in the experiment with UACC-257 melanoma it was -69.1% (active). In addition, in the experiment on M14 melanoma, the growth was -85.6% (active).

`CCCOS(=O)(=O)c1ccccc1`: the growth is 101% in the experiment on NCI-H23 lung; 103% in the experiment on NCI-H226 lung; 102% in the experiment on NCI-H322M lung; 84.6% with HOP-62 NSCLC; 106% in the experiment with NCI-H460 lung; 76.1% in the experiment on HOP-92 NSCLC. For the same compound, the growth is 104% in the experiment on NCI-H522 lung; 111% with A549/ATCC NSCLC; 121% in the experiment with 786-0 renal; 108% in the experiment with COLO 205 colon; 118% in the experiment on DU-145 prostate; 128% in the experiment with K-562 leukemia. Besides, the growth in the experiment on MALME-3M melanoma is 111%; in the experiment with MDA-MB-231 breast it was 107%; in the experiment with RXF 393 renal it was 112%; with SF-268 CNS, 106%; in the experiment with SF-295 CNS, 113%; in the experiment on SF-539 CNS it was 102%. The growth with UACC-257 melanoma was 111%; with M14 melanoma it was 115%.

`CC(=O)C1Cc2ccccc2C1=O` (centres undefined): the growth in the experiment with NCI-H23 lung is 95.4%; in the experiment on NCI-H226 lung, 103%; in the experiment on NCI-H322M lung, 89.5%; in the experiment with HOP-62 NSCLC, 90.5%; with NCI-H460 lung it was 111%; with HOP-92 NSCLC, 105%. Besides, the growth was 122% with NCI-H522 lung; 106% in the experiment with A549/ATCC NSCLC; 103% in the experiment with 786-0 renal; 121% with COLO 205 colon; 106% in the experiment with DU-145 prostate; 116% in the experiment with K-562 leukemia. The growth was 94.3% in the experiment on MALME-3M melanoma; 98.8% in the experiment on MDA-MB-231 breast; 103% with SF-268 CNS; 100% with SF-295 CNS; 99.6% with SF-539 CNS; 89.8% with UACC-257 melanoma. The growth in the experiment with M14 melanoma is 109%.

Consider `CCC1C[N+]2=C(c3cc(OC)c(OC)cc3CC2)c2c1cc1n2CCc2cc(OC)c(OC)cc2-1` (centres undefined), for which the growth in the experiment on NCI-H23 lung is 43%; in the experiment with NCI-H226 lung, 65.7%; with NCI-H322M lung, 98.6%; with HOP-62 NSCLC, 55.9%; with NCI-H460 lung it was 21.5%; with HOP-92 NSCLC, -2.62% (active). Besides, the growth in the experiment with NCI-H522 lung was 17%; with A549/ATCC NSCLC, 56.9%; in the experiment with 786-0 renal, 66.3%; with COLO 205 colon, -35.4% (active); in the experiment on DU-145 prostate it was 49%; in the experiment on K-562 leukemia, 21.5%. Besides, the growth in the experiment on MALME-3M melanoma was 29.9%; with MDA-MB-231 breast, 46.1%; with RXF 393 renal, 88.7%; in the experiment on SF-268 CNS, 33.3%; in the experiment with SF-295 CNS it was 63.6%; in the experiment on SF-539 CNS, 31.9%. Also, the growth in the experiment on M14 melanoma is 36.1%.

In the case of `COC(=O)c1cc([N+](=O)[O-])cc([N+](=O)[O-])c1Cl`, the growth in the experiment on NCI-H23 lung is 98.3%; in the experiment with NCI-H226 lung, 102%; with NCI-H322M lung, 106%; in the experiment with HOP-62 NSCLC, 102%; in the experiment with NCI-H460 lung, 102%; in the experiment on HOP-92 NSCLC it was 99.7%. The growth in the experiment with NCI-H522 lung was -74% (active); with A549/ATCC NSCLC, 101%; with 786-0 renal, 102%; in the experiment with COLO 205 colon, -64.1% (active); in the experiment on DU-145 prostate it was 66.1%; in the experiment on K-562 leukemia, 15.2%. The growth in the experiment on MALME-3M melanoma is 49.5%; in the experiment on MDA-MB-231 breast, 105%; in the experiment on RXF 393 renal, 91.4%; with SF-295 CNS it was 101%; in the experiment with SF-539 CNS it was 102%; with UACC-257 melanoma it was 70.4%. Besides, the growth in the experiment with M14 melanoma is 20.5%.
